Measured values published in PubChem BioAssay (NCI).
“And” between values parts separate entries of the source, which are not always exact repeats. Equal entries are not always repeated. This is part of a sample that, as a whole, favours compounds with a hit. Of some 83,000 tested, about 20% had one in any assay.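 Growth was measured after 48 h exposure to one concentration of compound in 96-well plates. Values under 10 count as active.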 The source made the active and inactive calls.

tested on: MDA-MB-468 breast; test: NCI-60 one-dose screen, 48 h (100 = growth as untreated, 0 = no growth, -100 = all killed); conditions: 10 µM unless noted

Row | Structure (SMILES) | growth
1 | CNC(=O)c1cc(Oc2ccc3c(c2)sc2nc(-c4ccc(N(C)C)cc4)cn23)ccn1 | 36.5% (inactive)
2 | COc1cc(/C=C/c2cc(/C=C/c3ccc(O)c(OC)c3)n(C(=O)c3ccccc3Br)n2)ccc1O | 2.97% (active)
3 | C=CCn1c(-c2nc3ccc(C(=C(C#N)C#N)c4ccccc4)cc3[nH]2)cc2cc(Br)ccc21 | 42.6% (inactive)
4 | COc1cc2c(cc1OC)C(Sc1ccc(SC)cc1)c1c(nc(N)c(C#N)c1N)O2 (stereo unspecified) | -47.1% (active)
5 | N#Cc1nc(-c2ccccc2)oc1S(=O)(=O)N1CCN(c2ccc(F)cc2)CC1 | 44.8% (inactive)
6 | COc1cc2nc(N3CCC[C@H](NC4=CC(=O)c5ccccc5C4=O)C3)nc(N)c2cc1OC | -55.9% (active)
7 | Brc1ccccc1Nc1ccc2nnc(-c3ccncc3)n2n1 | 85.3% (inactive)
8 | COc1cc(/C=C2\C(=O)ON=C2C)cc(OC)c1OC | 107% (inactive)
9 | COC(=O)c1nc(N)nc(C(=O)OC)c1C(=O)c1ccc(OC)cc1 | 98.1% (inactive) and 47.2% (inactive)
10 | CC1(C)NC(=S)NC1=O | 109% (inactive)
11 | CC1(C)CC(O)CCCCCCOc2c(CN)cccc2NC(=O)c2nc(cnc2N)-c2ccc(cc2)S1(=O)=O (stereo unspecified) | 6.87% (active)
12 | Cc1cccc(Cc2cnc(NC(=O)/C=C/c3ccco3)s2)c1 | 31.2% (inactive)
13 | Fc1ccccc1CSc1ncnc2nc[nH]c12 | 97.6% (inactive)
14 | Cc1ccc2c(c1)C(C)Cc1c(Cl)ncnc1N2C (stereo unspecified) | -26.4% (active)
15 | COC[C@]12CCC(C)(C)C[C@H]1C1=CC[C@@H]3[C@@]4(C)CCCNC(C)(C)[C@@H]4CC[C@@]3(C)[C@]1(C)CC2 | -82.1% (active)
16 | CC(C)[C@@H]1CC[C@@H]2[C@@H]1[C@H](OC(=O)/C=C/c1ccccc1)[C@]1(C(C)C)C[C@@H](OC(=O)CO)[C@@]2(C)O1 | 113% (inactive)
17 | CC(=O)/C(N=Nc1ccc(S(=O)(=O)c2ccc(N=N/C(C(C)=O)=C(/C)O)cc2)cc1)=C(\C)O | 108% (inactive)
18 | Nc1cc2c(cc1Cl)-c1ccc([N+](=O)[O-])cc1/C2=N\O | 77.7% (inactive)

Row | Structure (SMILES) | growth
19 | C=C(C)[C@@H]1CC[C@]2(/C=N/Nc3ccncc3)CC[C@]3(C)[C@H](CC[C@@H]4[C@@]5(C)CCCNC(C)(C)[C@@H]5CC[C@]43C)[C@@H]12 | 83.7% (inactive)
20 | C=C(c1ccc(C(=O)O)c(F)c1)c1cc2c(cc1C)C(C)(C)C=CC2(C)C | 93.8% (inactive)
21 | COc1ccc(C(=O)/C=C/c2ccc(N3CCCCC3)cc2)cc1OC | 61.8% (inactive)
22 | COc1ccc(N2CCN(c3ccc(NC4=C(Cl)C(=O)c5ncccc5C4=O)cc3)CC2)cc1 | -53.9% (active)
23 | COc1ccccc1NC(=O)COc1ccc(/C=C2/Oc3cc4occc4c(OC)c3C2=O)cc1OC | 102% (inactive)
24 | Cc1ccc(C(C)C)cc1C(=O)C[n+]1ccccc1 | 107% (inactive)
25 | C=CCCCC(=O)CCC(=O)OCC1O[C@@H](O[C@@H]2C(O)[C@@H](OC(C)=O)C(C)O[C@H]2O[C@H](CC=C)CCCCC)C(O)[C@@H](OC(=O)/C(C)=C/C)[C@@H]1OC(=O)/C=C/c1ccccc1 (stereo partly specified) | -23.6% (active)
26 | CS(=O)(=O)c1nsc(N)n1 | 109% (inactive)
27 | Cc1nnc(NC(=O)c2nc(S(=O)(=O)Cc3ccc(F)cc3)ncc2Cl)s1 | -15.1% (active)
28 | COc1cc(-c2nn(-c3cccc(NC(=O)Nc4ccc(Cl)c(C(F)(F)F)c4)c3)cc2-c2ccncc2)ccc1Cl | -7.22% (active)
29 | COc1ccc(C2=Nn3c(nnc3-n3nc(C)cc3C)SC2)cc1 | 22.2% (inactive)
30 | COc1ccc(NC(=S)Nc2ccccn2)cc1 | 104% (inactive)
31 | COc1cc2c3c(n(C4CCN(C)CC4)c(=O)c2cc1OC)-c1cc2c(cc1C3=O)OCO2 | 31.6% (inactive)
32 | CCN1CCN(CCOc2ccc(CNc3ccc4nc(CCC5CCCCC5)[nH]c4c3)cc2)CC1 | 35% (inactive)
33 | O=C1NCc2ccc3c(-c4cccc(Cl)c4)c[nH]c3c21 | 26.5% (inactive)
34 | C[C@H](C(=O)N[C@@H](Cc1ccc(-c2ccccc2)cc1)C(=O)NC1CC(C)(C)N(C)C(C)(C)C1)c1ccc(-c2ccccc2)c(F)c1 | -86.5% (active)
35 | COc1cc(OC)c(/C=C/C(=O)c2c(OC)cc(OC)cc2OC)c(OC)c1 | 14% (inactive)
36 | CCCCCc1ccc(S(=O)(=O)Nc2cc(-c3csc(NC(=O)CN4CCN(C)CC4)n3)ccc2N2CCN(C)CC2)cc1 | 51.7% (inactive)
